# From PubChem BioAssay (NCI)
# About 83,000 compounds went through this panel and 20% of them were active in at least one assay; those are over-represented in the sample as a whole.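 A percent growth of 40 corresponds to 60% growth inhibition; 0 means no net growth; -100 means all cells died. Active threshold: below 10.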 The source made the active and inactive calls.
# Test system: HL-60(TB) leukemia
# Assay: NCI-60 one-dose screen, 48 h (100 = growth as untreated, 0 = no growth, -100 = all killed)
# Details: 10 µM unless noted
row,Compound,growth
1,c1ccc(Cc2ccccc2)cc1,112% (inactive)
2,CCOc1cc(C(C)(C)C)ccc1C1=N[C@H](c2ccc(Cl)cc2)[C@H](c2ccc(Cl)cc2)N1C(=O)N1CCN(CC#Cc2cccc3c2CN([C@@H]2CCC(=O)NC2=O)C3=O)CC1,-20.9% (active)
3,CCCCCCC(C)c1ccccc1O (stereo not given) (tested in a mixture with another compound),113% (inactive)
4,O=C(/C=C/c1cccc(O)c1)c1cccc(-n2cc(-c3ccc(Cl)cc3)[nH]c2=O)c1,-6.19% (active)
5,O=C(C[n+]1cccc(Br)c1)c1ccc2c(c1)CCCC2,83.6% (inactive)
6,Clc1cc(Cl)cc(Nc2ccc3cc(OCCCN4CCOCC4)ccc3n2)c1,26.7% (inactive)
7,CC[N+](CCCCCCCCCC[N+](CC)(c1ccccn1)c1ccccn1)(c1ccccn1)c1ccccn1,-50.7% (active)
8,Nc1nc(-c2cccc3ccccc23)cc2ccccc12,-48.5% (active)
9,FC(F)(F)Oc1ccc2nc3nc4ccc[nH]c4cc3c2c1,73.4% (inactive)
10,C#Cc1cccc(Nc2ncnc3ccc(NC(=O)c4ccccc4)cc23)c1,71.9% (inactive)
11,C/C(=C\c1ccc(OCC(=O)O)c(Cl)c1Cl)[N+](=O)[O-],79.8% (inactive)
12,CC(=O)c1c(Nc2cccc(F)c2)[nH]c2c(Cl)cc(Cl)c(Cl)c2c1=O,-36.5% (active)
13,CC(C)[C@H](NC(=O)Cn1cc(C(=O)O)nn1)C(=O)O,123% (inactive)
14,CCOC(=O)c1cc(-c2ccccc2)nc(N)n1,101% (inactive)
15,CCCCCCCCN(CCCCCCCC)CCCCCCCCCN1CCCc2cc(OC)ccc21,89.6% (inactive)
16,COc1cc(/C=C/C(=O)c2cccnc2Nc2ccc(F)cc2)cc(OC)c1OC,5.42% (active)
17,COc1cccc(/C=N/NC(=O)c2ccccc2N2CCCC2)c1O,4.58% (active)
18,Cn1c(=O)c2c(nc(Nc3cc(=O)[nH]c(=O)[nH]3)n2Cc2ccccc2)n(C)c1=O,90.6% (inactive)
19,O=C(NOCCO)c1cc(CN2OCCCC2=O)c(F)c(F)c1Nc1ccc(I)cc1F,18.2% (inactive)
20,O=C(CCCNC(=O)c1nc(-c2ccccc2)n(-c2ccccc2)n1)NO,87.9% (inactive)

row,Compound,growth
1,C1=NCCc2ccccc21,116% (inactive)
2,C/C(=N\NC(=O)Cn1c(-c2ccc(S(C)(=O)=O)cc2)nc2cc(Cl)ccc21)c1ccc(Cl)cc1,88.2% (inactive)
3,CCCCCCOc1ccc(/C=N/NC(N)=S)cc1,8.79% (active)
4,CC(=O)OC[C@H]1O[C@H](OC(C)=O)[C@H](NC(=O)/C=C/CCl)[C@@H](OC(C)=O)[C@@H]1OC(C)=O,96.4% (inactive)
5,CN1CCN(C(=S)S)CC1,111% (inactive)
6,O=C(NCCCl)Nc1nccnc1OCc1ccc(F)cc1,-18.9% (active)
7,CCOC(=O)c1cc(C(=O)c2cc(OC)cc(OC)c2)n2ncccc12,-21.7% (active)
8,O=C(O)CCCN1C(=O)CSC1=S,103% (inactive)
9,NC(=O)C1(N2CCCCC2)CCN(CCCC(=O)c2ccc(F)cc2)CC1,9.84% (active)
10,Cc1ccccc1C[P+](c1ccccc1)(c1ccccc1)c1ccccc1,1.16% (active)
11,CC/C=C\C[C@H](O)C/C=C1/C(=O)C=C[C@@H]1C/C=C\CCCC(N)=O,-30.9% (active)
12,COc1c2occc2c(OC)c2c(=O)c(-c3cc(-c4ccc(F)cc4)c(C#N)c(N)n3)c(C)oc12,54.7% (inactive)
13,C#Cc1cccc(Nc2ncnc3cc(NC(=O)CCl)ccc23)c1,-41.3% (active)
14,CCCCCCCCCCCCCCCCCBr,103% (inactive)
15,Brc1ccc2c(c1)c(-c1nc(-c3c[nH]c4ncccc34)cs1)cn2CCCN1CCCCC1,13.3% (inactive)
16,COc1ccc(N/N=C/c2ccc3c(c2)Sc2ccccc2N3C)cc1,57.3% (inactive)
17,CC(=O)c1nc2ccccc2n1CCN1CCN(C)CC1,8.01% (active)
18,Nc1ccc(C2=CC(c3ccc(Cl)cc3)N3C=CSC3=N2)cc1 (stereo not given),-19.3% (active)
19,ClCCOCCOc1ccc(C2CCCCC2)cc1,105% (inactive)
20,Cc1nnc(-c2cc3c(ccc4ccccc43)oc2=O)c2cn(-c3ccc(Cl)cc3)nc12,84.4% (inactive)
